Common to all, as to assay: DAPPL (digital affinity profiling via proximity ligation, sequencing); 10 mM Tris-HCl pH 7.5, 50 mM NaCl, 1 mM DTT, 4% glycerol, room temperature, 30 min; GST-TFs on glutathione beads, 16-mer random dsDNA library, 0.1% formaldehyde crosslink after washing; high values mean tight binding
Common to all, as to settings: protein: recombinant; tags: N-terminal GST; dsDNA, one strand shown

Test [1] addresses T1, ERG (Homo sapiens, UniProt P11308 1-479).
T1 sequence: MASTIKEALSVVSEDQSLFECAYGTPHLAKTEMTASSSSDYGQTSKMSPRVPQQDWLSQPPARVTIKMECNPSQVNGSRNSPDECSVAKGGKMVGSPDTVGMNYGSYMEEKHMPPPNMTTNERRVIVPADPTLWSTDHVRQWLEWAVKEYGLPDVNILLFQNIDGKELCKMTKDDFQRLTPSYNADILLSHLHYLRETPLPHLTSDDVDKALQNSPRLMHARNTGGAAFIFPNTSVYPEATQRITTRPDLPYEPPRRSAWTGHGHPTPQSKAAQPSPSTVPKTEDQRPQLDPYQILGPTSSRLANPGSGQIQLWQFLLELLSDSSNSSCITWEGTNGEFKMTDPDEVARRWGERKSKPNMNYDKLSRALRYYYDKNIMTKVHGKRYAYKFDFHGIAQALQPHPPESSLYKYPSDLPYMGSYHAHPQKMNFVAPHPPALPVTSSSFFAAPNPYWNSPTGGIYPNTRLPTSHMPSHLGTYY
Put shortly: (§1)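 A tag-only sample was pooled with DNA-barcoded human transcription factors that had been expressed in yeast as GST fusions and captured on glutathione beads. The pools were incubated for 30 min at room temperature with 200 nmole of a random double-stranded 16-mer DNA library in Tris/NaCl/DTT/glycerol buffer, then washed, crosslinked with 0.1% formaldehyde, proximity-ligated (BsaI/T4 ligase, 1 h, 37 °C), PCR-amplified and sequenced on an Illumina NextSeq500. Binding signal is each hexamer's read frequency for a factor divided by its frequency for the tag-only sample.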

The target of test [2] is ELF1 (Homo sapiens, UniProt P32519 1-619). Put shortly: as §1
ELF1, sequence (P32519 whole entry): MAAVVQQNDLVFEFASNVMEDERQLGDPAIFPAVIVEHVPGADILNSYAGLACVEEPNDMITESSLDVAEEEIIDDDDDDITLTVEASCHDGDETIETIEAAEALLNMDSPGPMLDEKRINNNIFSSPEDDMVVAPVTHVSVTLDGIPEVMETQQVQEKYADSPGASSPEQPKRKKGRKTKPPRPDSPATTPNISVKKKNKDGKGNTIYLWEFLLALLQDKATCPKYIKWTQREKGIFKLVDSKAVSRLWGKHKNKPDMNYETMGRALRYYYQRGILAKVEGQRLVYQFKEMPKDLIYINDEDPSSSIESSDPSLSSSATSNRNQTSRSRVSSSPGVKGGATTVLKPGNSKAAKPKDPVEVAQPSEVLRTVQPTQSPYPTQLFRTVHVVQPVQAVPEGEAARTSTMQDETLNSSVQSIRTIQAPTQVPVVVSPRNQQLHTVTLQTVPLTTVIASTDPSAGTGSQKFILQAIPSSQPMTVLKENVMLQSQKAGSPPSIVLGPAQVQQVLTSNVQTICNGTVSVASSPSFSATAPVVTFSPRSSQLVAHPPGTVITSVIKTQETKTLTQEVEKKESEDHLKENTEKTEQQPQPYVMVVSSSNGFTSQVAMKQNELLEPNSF
For test [3], the target named is T2, EHF (Homo sapiens, UniProt Q9NZC4 1-300).
T2 sequence: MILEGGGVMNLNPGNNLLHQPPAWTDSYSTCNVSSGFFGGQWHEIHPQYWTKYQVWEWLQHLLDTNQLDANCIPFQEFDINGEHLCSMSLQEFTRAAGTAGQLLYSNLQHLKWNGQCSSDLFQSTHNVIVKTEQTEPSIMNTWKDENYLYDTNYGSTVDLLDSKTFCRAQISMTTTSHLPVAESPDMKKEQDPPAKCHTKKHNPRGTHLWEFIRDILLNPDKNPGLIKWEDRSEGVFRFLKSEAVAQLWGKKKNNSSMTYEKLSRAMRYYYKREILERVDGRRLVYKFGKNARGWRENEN
Put shortly:
as §1

The target in test [4] is SPIB (Homo sapiens, UniProt Q01892 1-262). Put shortly: as §1
SPIB, sequence (Q01892 whole entry): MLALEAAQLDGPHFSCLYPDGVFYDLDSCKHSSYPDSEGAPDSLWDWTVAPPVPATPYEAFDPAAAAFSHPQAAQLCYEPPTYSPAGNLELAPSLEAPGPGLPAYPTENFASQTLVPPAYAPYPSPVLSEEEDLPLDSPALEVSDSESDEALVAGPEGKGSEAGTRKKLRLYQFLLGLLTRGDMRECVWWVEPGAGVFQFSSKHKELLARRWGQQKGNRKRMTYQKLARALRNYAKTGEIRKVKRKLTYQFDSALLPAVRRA
In test [5] the target is ETV5 (Homo sapiens, UniProt P41161 1-510). Put shortly: as §1
ETV5, sequence (P41161 whole entry): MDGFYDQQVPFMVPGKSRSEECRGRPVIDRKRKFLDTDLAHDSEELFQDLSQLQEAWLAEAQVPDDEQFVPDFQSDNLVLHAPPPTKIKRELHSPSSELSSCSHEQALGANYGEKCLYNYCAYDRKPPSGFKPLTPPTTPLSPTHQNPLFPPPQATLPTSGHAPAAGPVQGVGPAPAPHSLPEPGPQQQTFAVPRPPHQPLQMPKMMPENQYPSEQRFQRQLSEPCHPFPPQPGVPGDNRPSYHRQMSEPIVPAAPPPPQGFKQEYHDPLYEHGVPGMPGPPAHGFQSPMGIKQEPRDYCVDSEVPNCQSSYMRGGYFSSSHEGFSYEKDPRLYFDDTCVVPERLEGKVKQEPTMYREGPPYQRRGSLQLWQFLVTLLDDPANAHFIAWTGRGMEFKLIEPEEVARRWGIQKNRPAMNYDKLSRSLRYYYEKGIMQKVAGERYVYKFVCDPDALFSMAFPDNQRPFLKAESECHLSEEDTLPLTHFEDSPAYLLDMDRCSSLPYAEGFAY
In test [6] the target is T3, ELF3 (Homo sapiens, UniProt P78545 1-371).
T3 sequence: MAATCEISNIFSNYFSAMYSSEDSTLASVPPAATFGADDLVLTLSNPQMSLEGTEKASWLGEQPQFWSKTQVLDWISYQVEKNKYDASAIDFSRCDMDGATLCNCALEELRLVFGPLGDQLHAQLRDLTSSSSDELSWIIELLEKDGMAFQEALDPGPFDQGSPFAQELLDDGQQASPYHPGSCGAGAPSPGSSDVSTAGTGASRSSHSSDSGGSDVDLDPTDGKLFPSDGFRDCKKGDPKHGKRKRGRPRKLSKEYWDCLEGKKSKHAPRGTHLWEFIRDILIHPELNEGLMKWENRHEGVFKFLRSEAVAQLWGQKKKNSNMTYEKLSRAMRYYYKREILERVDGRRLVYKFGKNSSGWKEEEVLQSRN
Put shortly:
as §1

Test [7] concerns the target ETV1 (Homo sapiens, UniProt P50549 1-477). Put shortly: as §1
The target of test [8] is T4, ELK1 (Homo sapiens, UniProt P19419 1-428).
T4 sequence: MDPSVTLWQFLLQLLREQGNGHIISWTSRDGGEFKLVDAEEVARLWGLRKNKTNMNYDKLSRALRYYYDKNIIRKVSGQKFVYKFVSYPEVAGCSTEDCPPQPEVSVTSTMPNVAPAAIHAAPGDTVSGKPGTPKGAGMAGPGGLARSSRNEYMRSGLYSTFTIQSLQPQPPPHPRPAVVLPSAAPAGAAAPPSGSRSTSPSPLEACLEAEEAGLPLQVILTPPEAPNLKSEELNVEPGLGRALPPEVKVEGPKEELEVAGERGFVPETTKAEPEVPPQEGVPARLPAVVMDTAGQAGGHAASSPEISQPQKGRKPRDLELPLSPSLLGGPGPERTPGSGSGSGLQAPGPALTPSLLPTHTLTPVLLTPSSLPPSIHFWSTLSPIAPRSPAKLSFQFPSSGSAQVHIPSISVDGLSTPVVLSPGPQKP
Put shortly:
as §1

Test [9] concerns the target T5, ELK3 (Homo sapiens, UniProt P41970 1-407).
T5 sequence: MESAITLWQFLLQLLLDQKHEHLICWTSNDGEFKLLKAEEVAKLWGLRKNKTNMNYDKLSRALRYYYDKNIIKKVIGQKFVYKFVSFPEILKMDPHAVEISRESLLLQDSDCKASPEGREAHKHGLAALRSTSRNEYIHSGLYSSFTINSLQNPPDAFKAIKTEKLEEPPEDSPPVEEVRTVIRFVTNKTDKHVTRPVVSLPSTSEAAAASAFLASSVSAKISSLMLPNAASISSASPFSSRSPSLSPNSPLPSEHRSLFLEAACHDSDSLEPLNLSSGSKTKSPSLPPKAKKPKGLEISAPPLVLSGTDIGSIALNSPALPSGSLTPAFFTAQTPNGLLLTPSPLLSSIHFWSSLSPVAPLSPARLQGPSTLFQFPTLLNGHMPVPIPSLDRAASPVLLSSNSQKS
Put shortly: as §1

The target of test [10] is T6, SPIC (Homo sapiens, UniProt Q8N5J4 1-248).
T6 sequence: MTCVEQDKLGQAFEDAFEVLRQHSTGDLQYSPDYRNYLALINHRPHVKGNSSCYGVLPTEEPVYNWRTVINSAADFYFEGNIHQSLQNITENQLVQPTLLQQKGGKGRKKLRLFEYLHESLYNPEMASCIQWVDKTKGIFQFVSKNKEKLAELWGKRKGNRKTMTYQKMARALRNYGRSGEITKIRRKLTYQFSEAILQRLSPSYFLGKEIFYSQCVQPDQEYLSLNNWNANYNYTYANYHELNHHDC
Put shortly:
as §1

For test [11], the target named is ELF4 (Homo sapiens, UniProt Q99607 1-663). Put shortly:
as §1

Test [12] has as its target T7, ELK4 (Homo sapiens, UniProt P28324-2 1-405).
T7 sequence: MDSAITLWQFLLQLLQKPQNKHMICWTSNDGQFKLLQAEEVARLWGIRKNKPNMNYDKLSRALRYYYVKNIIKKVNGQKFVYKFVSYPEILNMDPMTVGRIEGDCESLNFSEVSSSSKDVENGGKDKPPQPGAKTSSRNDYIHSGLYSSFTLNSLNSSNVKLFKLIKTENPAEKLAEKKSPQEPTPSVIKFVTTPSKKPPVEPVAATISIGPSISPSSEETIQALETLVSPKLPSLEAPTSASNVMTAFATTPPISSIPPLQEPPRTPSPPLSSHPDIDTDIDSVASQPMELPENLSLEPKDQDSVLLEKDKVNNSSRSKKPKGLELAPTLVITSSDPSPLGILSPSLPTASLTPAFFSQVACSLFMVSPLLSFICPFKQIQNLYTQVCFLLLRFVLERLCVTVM
Put shortly:
as §1

The target in test [13] is T8, ERF (Homo sapiens, UniProt P50548 1-548).
T8 sequence: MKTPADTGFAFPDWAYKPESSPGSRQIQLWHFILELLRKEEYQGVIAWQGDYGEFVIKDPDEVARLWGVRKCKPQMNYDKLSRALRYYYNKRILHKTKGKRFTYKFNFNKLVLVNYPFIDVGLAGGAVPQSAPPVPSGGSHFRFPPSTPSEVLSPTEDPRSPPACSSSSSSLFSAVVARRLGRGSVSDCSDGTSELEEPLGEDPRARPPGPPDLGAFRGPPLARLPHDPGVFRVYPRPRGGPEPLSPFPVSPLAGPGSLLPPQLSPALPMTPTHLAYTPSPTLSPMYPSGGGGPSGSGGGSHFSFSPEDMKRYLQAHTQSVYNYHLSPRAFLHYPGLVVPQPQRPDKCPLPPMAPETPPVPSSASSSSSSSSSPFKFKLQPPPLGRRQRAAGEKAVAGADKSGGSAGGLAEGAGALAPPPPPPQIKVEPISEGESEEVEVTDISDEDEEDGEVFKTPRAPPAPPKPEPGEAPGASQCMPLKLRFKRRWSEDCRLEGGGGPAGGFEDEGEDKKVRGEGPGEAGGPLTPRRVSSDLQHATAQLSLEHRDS
Put shortly:
as §1

The target in test [14] is T9, ETV3L (Homo sapiens, UniProt Q6ZN32 1-361).
T9 sequence: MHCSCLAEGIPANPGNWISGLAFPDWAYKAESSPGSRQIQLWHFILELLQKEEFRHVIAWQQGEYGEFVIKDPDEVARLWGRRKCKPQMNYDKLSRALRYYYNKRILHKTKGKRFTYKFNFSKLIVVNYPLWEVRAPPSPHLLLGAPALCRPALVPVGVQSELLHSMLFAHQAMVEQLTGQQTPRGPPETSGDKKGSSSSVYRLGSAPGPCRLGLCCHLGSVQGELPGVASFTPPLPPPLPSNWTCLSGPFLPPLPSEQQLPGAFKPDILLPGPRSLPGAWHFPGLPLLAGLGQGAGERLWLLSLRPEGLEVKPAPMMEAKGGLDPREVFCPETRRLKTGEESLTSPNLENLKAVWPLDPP
Put shortly: as §1

Test [15] deals with T10, SPDEF (Homo sapiens, UniProt O95238 1-335).
T10 sequence: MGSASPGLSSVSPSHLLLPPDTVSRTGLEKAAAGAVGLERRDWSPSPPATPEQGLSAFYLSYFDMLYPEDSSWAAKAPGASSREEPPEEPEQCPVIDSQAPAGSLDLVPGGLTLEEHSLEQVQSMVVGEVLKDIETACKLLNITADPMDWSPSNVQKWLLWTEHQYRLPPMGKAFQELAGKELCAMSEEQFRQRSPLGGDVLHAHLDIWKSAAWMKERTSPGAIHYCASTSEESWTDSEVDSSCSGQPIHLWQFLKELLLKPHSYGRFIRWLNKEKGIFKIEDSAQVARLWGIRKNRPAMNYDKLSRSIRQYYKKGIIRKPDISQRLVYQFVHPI
Put shortly:
as §1

Test [16] addresses T11, ETV7 (Homo sapiens, UniProt Q9Y603 1-341).
T11 sequence: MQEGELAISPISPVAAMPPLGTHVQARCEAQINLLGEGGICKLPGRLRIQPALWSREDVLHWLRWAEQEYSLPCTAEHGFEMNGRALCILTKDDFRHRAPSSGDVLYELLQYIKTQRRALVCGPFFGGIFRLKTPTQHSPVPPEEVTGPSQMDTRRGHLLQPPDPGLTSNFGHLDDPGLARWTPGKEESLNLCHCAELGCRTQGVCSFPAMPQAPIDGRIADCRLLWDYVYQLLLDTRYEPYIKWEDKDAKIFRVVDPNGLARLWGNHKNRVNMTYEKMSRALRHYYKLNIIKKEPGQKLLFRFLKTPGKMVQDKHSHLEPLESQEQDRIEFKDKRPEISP
Put shortly: as §1

The target in test [17] is T12, ETV3 (Homo sapiens, UniProt P41162-2 1-143).
T12 sequence: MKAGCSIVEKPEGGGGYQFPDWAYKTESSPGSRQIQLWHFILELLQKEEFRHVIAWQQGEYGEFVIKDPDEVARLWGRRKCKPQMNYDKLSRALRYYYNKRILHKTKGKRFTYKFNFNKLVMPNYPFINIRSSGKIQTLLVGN
Put shortly: as §1

The target in test [18] is ETV6 (Homo sapiens, UniProt P41212 1-452). Put shortly:
as §1

ETV1, sequence (P50549 whole entry): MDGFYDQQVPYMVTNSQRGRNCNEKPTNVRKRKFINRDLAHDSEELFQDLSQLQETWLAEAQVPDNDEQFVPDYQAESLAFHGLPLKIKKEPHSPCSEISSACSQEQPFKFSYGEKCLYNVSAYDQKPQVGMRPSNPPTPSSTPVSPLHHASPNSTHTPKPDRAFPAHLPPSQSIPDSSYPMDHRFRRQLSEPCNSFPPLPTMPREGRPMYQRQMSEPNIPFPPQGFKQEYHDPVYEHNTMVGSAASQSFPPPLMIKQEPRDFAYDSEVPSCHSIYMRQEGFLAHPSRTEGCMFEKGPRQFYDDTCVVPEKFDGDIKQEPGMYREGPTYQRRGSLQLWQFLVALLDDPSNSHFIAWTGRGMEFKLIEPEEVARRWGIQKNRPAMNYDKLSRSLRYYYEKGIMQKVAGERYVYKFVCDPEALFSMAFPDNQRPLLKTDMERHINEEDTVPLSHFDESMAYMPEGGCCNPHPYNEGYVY
ELF4, sequence (Q99607 whole entry): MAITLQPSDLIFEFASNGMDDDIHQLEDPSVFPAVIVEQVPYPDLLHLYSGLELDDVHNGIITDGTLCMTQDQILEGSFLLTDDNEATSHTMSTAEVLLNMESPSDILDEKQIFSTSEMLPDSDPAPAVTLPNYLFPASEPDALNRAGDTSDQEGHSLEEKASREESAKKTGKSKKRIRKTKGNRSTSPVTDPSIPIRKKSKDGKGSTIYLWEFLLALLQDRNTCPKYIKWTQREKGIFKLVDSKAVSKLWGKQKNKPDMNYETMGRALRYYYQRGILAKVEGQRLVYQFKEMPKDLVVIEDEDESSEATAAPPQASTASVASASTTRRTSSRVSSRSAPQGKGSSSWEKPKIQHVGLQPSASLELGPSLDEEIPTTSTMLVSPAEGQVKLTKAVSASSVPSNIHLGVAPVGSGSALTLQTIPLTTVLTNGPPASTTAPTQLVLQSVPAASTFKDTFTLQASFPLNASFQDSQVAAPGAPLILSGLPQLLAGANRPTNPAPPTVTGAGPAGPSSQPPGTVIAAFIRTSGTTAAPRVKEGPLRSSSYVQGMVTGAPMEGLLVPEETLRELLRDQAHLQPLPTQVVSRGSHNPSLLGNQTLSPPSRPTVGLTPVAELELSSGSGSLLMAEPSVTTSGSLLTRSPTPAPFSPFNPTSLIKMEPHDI
ETV6, sequence (P41212 whole entry): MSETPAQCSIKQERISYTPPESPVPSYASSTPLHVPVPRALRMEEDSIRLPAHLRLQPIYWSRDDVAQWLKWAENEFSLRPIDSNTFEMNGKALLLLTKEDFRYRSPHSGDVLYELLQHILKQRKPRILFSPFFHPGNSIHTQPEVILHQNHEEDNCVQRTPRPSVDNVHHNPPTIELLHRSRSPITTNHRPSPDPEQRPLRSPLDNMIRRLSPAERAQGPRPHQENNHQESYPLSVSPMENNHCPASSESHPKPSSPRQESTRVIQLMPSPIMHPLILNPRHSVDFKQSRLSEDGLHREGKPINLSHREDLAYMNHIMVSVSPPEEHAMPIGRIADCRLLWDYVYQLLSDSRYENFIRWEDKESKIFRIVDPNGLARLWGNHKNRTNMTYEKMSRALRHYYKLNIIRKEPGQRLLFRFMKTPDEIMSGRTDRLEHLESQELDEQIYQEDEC

TGGAAC: the binding signal in test [1] was 1.02 fold enrichment (6-mer frequency, TF over GST control); in test [2], 1 fold enrichment (6-mer frequency, TF over GST control); in test [3] it was 1.04 fold enrichment (6-mer frequency, TF over GST control); in test [4], 1.04 fold enrichment (6-mer frequency, TF over GST control); in [5], 1.05 fold enrichment (6-mer frequency, TF over GST control); in test [6] it was 1.05 fold enrichment (6-mer frequency, TF over GST control). The binding signal in [7] was 1.04 fold enrichment (6-mer frequency, TF over GST control).
Regarding CAATGT, the binding signal was 1.06 fold enrichment (6-mer frequency, TF over GST control) in test [8]; 1.02 fold enrichment (6-mer frequency, TF over GST control) in test [1]; 1.05 fold enrichment (6-mer frequency, TF over GST control) in test [3]; 1.04 fold enrichment (6-mer frequency, TF over GST control) in test [4]; 1.01 fold enrichment (6-mer frequency, TF over GST control) in test [9]; 1.02 fold enrichment (6-mer frequency, TF over GST control) in test [5]. In addition, the binding signal was 1.13 fold enrichment (6-mer frequency, TF over GST control) in test [10]; 1.06 fold enrichment (6-mer frequency, TF over GST control) in test [11]; 1.1 fold enrichment (6-mer frequency, TF over GST control) in test [12]; 1.07 fold enrichment (6-mer frequency, TF over GST control) in [7]; 1.05 fold enrichment (6-mer frequency, TF over GST control) in test [13]; 1.03 fold enrichment (6-mer frequency, TF over GST control) in test [14]. Also, the binding signal in test [15] is 1.07 fold enrichment (6-mer frequency, TF over GST control); in test [16], 1.09 fold enrichment (6-mer frequency, TF over GST control); in [17], 1.03 fold enrichment (6-mer frequency, TF over GST control); in test [18] it was 1.05 fold enrichment (6-mer frequency, TF over GST control).

Source of the values: article PMC7862700, “An all-to-all approach to the identification of sequence-specific readers for epigenetic DNA modifications on cytosine”.
